# Results reported in publication PMC4336329 (PLoS ONE, 2015).
# About 14,000 (4.5%) of roughly 310,000 compounds showed an effect of 50% or more. Effects have a minus sign here. Only a selection was taken, and strong results are over-represented in it overall.
# Target: human ether-à-go-go-related gene (hERG) potassium channel (human, UniProt Q12809)
# Assay: primary screen, population patch clamp on CHO cells stably expressing hERG; higher = less effect of the substance
# 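Further: peak tail current of the secondary pulse compared with the same well before compound.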
# Chain of human ether-à-go-go-related gene (hERG) potassium channel (Q12809 whole entry, looked up): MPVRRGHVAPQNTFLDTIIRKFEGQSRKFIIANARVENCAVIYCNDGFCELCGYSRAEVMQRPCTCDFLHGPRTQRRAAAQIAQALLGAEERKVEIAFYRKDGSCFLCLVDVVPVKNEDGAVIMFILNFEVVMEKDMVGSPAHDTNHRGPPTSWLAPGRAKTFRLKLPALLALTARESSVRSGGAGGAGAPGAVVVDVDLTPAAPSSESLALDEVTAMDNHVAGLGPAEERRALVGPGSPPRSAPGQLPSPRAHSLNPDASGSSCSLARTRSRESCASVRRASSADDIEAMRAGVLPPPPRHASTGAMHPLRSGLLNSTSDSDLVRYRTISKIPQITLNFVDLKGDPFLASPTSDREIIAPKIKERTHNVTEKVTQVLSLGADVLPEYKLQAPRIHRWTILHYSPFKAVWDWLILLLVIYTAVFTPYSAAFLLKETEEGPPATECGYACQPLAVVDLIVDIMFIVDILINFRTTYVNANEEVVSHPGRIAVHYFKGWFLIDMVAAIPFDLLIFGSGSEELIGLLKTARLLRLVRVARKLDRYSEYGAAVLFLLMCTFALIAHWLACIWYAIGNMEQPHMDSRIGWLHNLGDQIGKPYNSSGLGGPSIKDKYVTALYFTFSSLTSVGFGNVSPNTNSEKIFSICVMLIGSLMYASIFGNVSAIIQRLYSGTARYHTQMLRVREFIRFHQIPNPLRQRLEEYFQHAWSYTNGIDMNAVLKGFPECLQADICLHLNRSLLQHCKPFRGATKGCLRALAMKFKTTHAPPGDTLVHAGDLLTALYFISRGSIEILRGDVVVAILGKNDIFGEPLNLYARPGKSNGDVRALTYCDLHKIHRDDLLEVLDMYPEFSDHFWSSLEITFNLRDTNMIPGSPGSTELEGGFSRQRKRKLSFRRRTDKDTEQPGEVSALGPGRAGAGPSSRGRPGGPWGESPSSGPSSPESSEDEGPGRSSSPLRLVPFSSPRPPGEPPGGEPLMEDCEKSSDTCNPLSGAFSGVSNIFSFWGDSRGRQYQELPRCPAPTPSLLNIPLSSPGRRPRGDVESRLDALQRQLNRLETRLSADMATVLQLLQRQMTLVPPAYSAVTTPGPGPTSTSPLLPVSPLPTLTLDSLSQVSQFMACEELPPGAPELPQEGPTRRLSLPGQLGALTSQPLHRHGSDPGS
row,SMILES,"hERG current change (%, negative = inhibition) at 10uM"
1,O=C(O)CCC(=O)NCc1ccc(F)cc1,-7.12%
2,Cc1cc(N/N=C/c2ccccc2)nc(NCc2ccccc2)n1,-2.93%
3,C[C@]12CC[C@@H]3c4ccc(O)cc4C(=O)C[C@H]3[C@@H]1CC[C@@H]2O,-52.7%
4,O=C(N/N=C/c1ccc(O)c(O)c1O)/C(=C/c1ccc([N+](=O)[O-])cc1)NC(=O)c1ccccc1,12.4%
5,Cc1ccc(C(=O)N2CCCC(Nc3ccc(F)cc3)C2)cc1C (centres unmarked),0.463%
6,COC(=O)COc1ccc(/C=C2\SC(=O)N(CC(=O)Nc3ccccc3F)C2=O)cc1,14%
7,C[N+]1(C)CCC(OC(=O)C(c2ccccc2)c2ccccc2)CC1.[I-],1.2%
8,COc1ccc(-n2ncc3c(=O)n(CC(=O)N(C(C)C)C(C)C)cnc32)cc1,0.562%
9,O=C(c1ccc(C(F)(F)F)cc1)N1CCN(c2ccc(N3CCOCC3)nn2)CC1,-67.9%
10,CS(=O)(=O)Nc1cccc(C2=NN(S(C)(=O)=O)C(c3ccccc3)C2)c1 (centres unmarked),-30.9%
11,CCn1c(SCC(=O)Nc2cccc(S(=O)(=O)N(C)c3ccccc3)c2)nnc1C1CC1,-44.1%
12,CCOc1ccc(N2CC(O)(c3cccs3)[N+]3=C2CCCC3)cc1.[Br-] (centres unmarked),-69.7%
13,CCOC(=O)c1[nH]c2ccc(OC)cc2c1NC(=O)CCN1CCC(C)CC1,-22.8%
14,O=C(CN1C(=O)C2CC=CCC2C1=O)NCC1COc2ccccc2O1 (centres unmarked),1.42%
15,OCC[C@H]1C[C@H](O)[C@@H](O)[C@@]2(CCCO2)O1,20.1%
16,CCN1/C(=C2\C(=O)N(C)C(=S)N2C)C=Cc2cc(C)ccc21,-33.4%
17,COc1ccc(C2c3c(ccc4ccccc34)Oc3ncn4nc(-c5ccco5)nc4c32)cc1 (centres unmarked),-12.4%
18,Cc1ccc(C(=O)N2CCN(c3ccc([N+](=O)[O-])c(N4CCOCC4)c3)CC2)cc1,-60%
19,CCOC(=O)CC12CN3CN(C1)CC(CC(=O)OCC)(C3)C2=O,8.62%
20,CCOP(=O)(c1ccccc1)c1nc(-c2ccc(F)cc2)oc1N1CCCCC1 (centres unmarked),-56.6%
21,O=C(Nc1cccc(F)c1)C1CCN(C(=O)Cc2ccccc2)CC1,-7.55%
22,CN(C(=O)N1CCN(c2ccccn2)CC1)c1ccccc1,7.47%
23,O=C1c2ccccc2-c2c1cccc2C(=O)N1CCN(C(=O)c2ccco2)CC1,-71.1%

row,SMILES,"hERG current change (%, negative = inhibition) at 10uM"
1,Cc1ccc(C(C(=O)NCC2CCCO2)N(Cc2ccccc2)C(=O)c2ccc(-c3ccccc3)[nH]2)o1 (centres unmarked),-7.63%
2,O=C(C1=C[C@H](c2coc3ccccc3c2=O)C[C@H](OCc2ccc(CO)cc2)O1)N1CCOCC1,-49.7%
3,CN(CC(=O)Nc1cccc(F)c1)C(=O)C1CCN(C(=O)c2ccc(Cl)cc2)CC1,-55.5%
4,c1ccc(-n2cc(CN3CCC(N4CCOCC4)CC3)c(-c3ccc4c(c3)OCO4)n2)cc1,-50.8%
5,O=C(Nc1ccc(Cl)cc1)Nc1cccnc1,-50.7%
6,COc1ccc(-c2nnc(NC(=O)c3ccc([N+](=O)[O-])o3)o2)c(OC)c1,19.2%
7,C=CCc1ccccc1OCC(O)CN1CCN(c2ccc(C)cc2)CC1 (centres unmarked),-44.7%
8,O=[N+]([O-])c1cc2c(c(CSc3nnc4ccccn34)c1)OCOC2,-12.4%
9,CC(=O)N(CCc1cccc(C)c1)Cc1cc2cc(C)ccc2[nH]c1=O,-5.71%
10,Cc1ccc(CN2CCN(Cc3ccc4cc(F)ccc4n3)CC2CCO)o1 (centres unmarked),-30.6%
11,[N-]=[N+]=CC(=O)OC[C@H](N)C(=O)O,10.8%
12,CCOC(=O)c1ccc(NC(=O)CCc2nnc3ccc(N4CCCC4)nn23)cc1,5.84%
13,COC(=O)C1=C(C(=O)OC)[C@@H]2N(C)c3ccccc3[C@@]23C[C@@H](C(=O)OC)N(C(=O)COCc2ccccc2)C3=N1,-9.16%
14,Cl.O=C(NC1CCN(Cc2ccccc2)CC1)c1cccc(OC(F)F)c1,-74.1%
15,O=C(COc1ccc([N+](=O)[O-])cc1)Nc1ccc(N2CCN(C(=O)c3ccco3)CC2)cc1,6.27%
16,Cc1c(CCOC(=O)c2cccc([N+](=O)[O-])c2)sc[n+]1CC(=O)c1ccccc1.[Br-],-51.1%
17,COC(=O)c1cc(Cl)c(NC(=O)/C=C/c2ccc(Cl)cc2)cc1OC,-15.7%
18,CCn1c(O)c(N=NC(=O)CNC(=O)/C=C/c2ccco2)c2ccccc21,0.357%
19,Cn1c(COc2ccc(C(=O)O)cc2)nc2ccccc21,14.7%
20,CN(C)CCCN(C(=O)c1ccco1)c1nc2ccc(Cl)cc2s1.Cl,-73.4%
21,OCC1(CCOc2ccccc2)CCN(Cc2ccccc2OC(F)F)CC1,-72.5%
22,CCCCc1nc2ccccc2n1CC(=O)NN,16.3%
23,CCOC(=O)c1ccc(NC(=S)N2CCSC2c2ccc(Br)cc2)cc1 (centres unmarked),5.4%

row,SMILES,"hERG current change (%, negative = inhibition) at 10uM"
1,CS(=O)(=O)N(CC(=O)NCc1ccc(Cl)cc1)C1CCCCC1,-26.1%
2,CC(C)Oc1cccc(C(=O)C2CCCN(Cc3cccn3-c3ccccn3)C2)c1 (centres unmarked),-78.8%
3,CCOC(=O)c1cc(C)n(S(=O)(=O)c2ccc(C)cc2)c1C,-2.18%
4,NC(=O)[C@@H]1CC2(CC(c3cccc(NC(=O)COc4ccc(Cl)cc4)c3)=NO2)CN1C(=O)COc1ccc(Cl)cc1 (some centres unmarked),-29.4%
5,Cc1cccc2cc3c(N)c(C#N)sc3nc12,21.5%
6,COc1nc(-c2ccc(Cl)cc2)nnc1C,2.25%
7,OCCC1CN(Cc2cccc3c2OCO3)CCN1Cc1ccccc1 (centres unmarked),-3.38%
8,CN(CC(=O)Nc1cccc(F)c1)C(=O)c1cn2ccccc2n1,-5%
9,O=C(c1cccs1)N1CCC(c2ccccc2)C1 (centres unmarked),-1.16%
10,CCOCCCNC(=S)N1C2CCC1CC(NC(=O)NC13CC4CC(CC(C4)C1)C3)C2 (centres unmarked),-8.16%
11,O=C(Nc1cccnc1)c1cc([N+](=O)[O-])ccc1Cl,-0.51%
12,O=C(Nc1ccc(Br)cc1)/C(=C/c1cccc([N+](=O)[O-])c1)NC(=O)C1CCCCC1,-16%
13,CCN(CC)CCN1C(=O)Cn2c(C)c(C)c3cccc1c32.O=C(O)C(O)C(O)C(=O)O,-65.1%
14,CCN(CC)CCN1C(=O)c2ccccc2NC1c1cc(OC)c(OC)c(OC)c1 (centres unmarked),-40.7%
15,O=C(NC1CC2CCC(C1)N2Cc1ccccc1)c1ccccc1Cl (centres unmarked),-40.6%
16,Fc1cccc(CNCCc2c[nH]c3ccccc23)c1.O=C(O)C(=O)O,-7.63%
17,Cc1cc2c(cc1S(=O)(=O)CCC(=O)NC1CCC(C)CC1)OCC(=O)N2 (centres unmarked),-14.7%
18,C[C@]12CC[C@H](O)C[C@@H]1CC[C@@H]1[C@@H]2CC[C@]2(C)C(=O)CC[C@@H]12,-58.3%
19,Cc1nc2c(-c3ccc(F)cc3)c(C)nn2c(C)c1CCC(=O)NCc1ccco1,-19.9%
20,COc1cc(CN2CCN(C(=O)CC(C)C)CC2)c([N+](=O)[O-])cc1OC,8.77%
21,COc1ccc2c(C)c(CCC(=O)N3C[C@H]4C[C@@H](C3)c3cccc(=O)n3C4)c(=O)oc2c1,-34.9%
22,CCCCCn1c(=O)c(C(=O)NCc2ccccc2)c(O)c2ccccc21,15.2%
23,O=S(=O)(c1ccc(Br)c2ccccc12)N1CCOCC1,-11.8%

row,SMILES,"hERG current change (%, negative = inhibition) at 10uM"
1,O=C(COC(=O)CCc1ccc(S(=O)(=O)N2CCOCC2)cc1)NC1CCCCCC1,-10.8%
2,COc1ccc(CN2CCC(N3CC(C)OC(C)C3)CC2)c(OC)c1.O=C(O)C(=O)O (centres unmarked),-1.98%
3,CCCc1c(C(=O)N/N=C/c2ccccc2C(F)(F)F)nnn1-c1nonc1N,11.8%
4,CN(CCn1ccnc1)Cc1cn(-c2ccccc2)nc1-c1ccc2c(c1)OCO2,-62.9%
5,Cn1c(SCCC(=O)O)nnc1-c1ccncc1,1.73%
6,CC(C)C(=O)N/N=C/c1ccc(OCc2ccccc2)cc1,17.8%
7,O=C(N/N=C/c1cccc2ccccc12)c1ccccc1Cl,8.63%
8,O=c1c2ccccc2c(C=NCCc2ccccc2)c(O)n1Cc1ccccc1,-5.61%
9,COc1cccc(CC2(CO)CCCN(Cc3ccc(CO)o3)C2)c1 (centres unmarked),-7.04%
10,O=C(COc1ccc(S(=O)(=O)NC2CCCCC2)cc1)NCCC1=CCCCC1,2.33%
11,S=C1NCCNC(=S)NCCOCCOCCOCCN1,15.2%
12,c1coc(CNc2nc(-c3cccs3)cs2)c1,-9.83%
13,COC(=O)c1cn(NC(=O)Cc2cccc(OC)c2)c(=O)c2ccccc12,12%
14,Cc1cc(-n2c(=O)c(C#N)cc3c(=O)n4cccc(C)c4nc32)no1,-65.1%
15,CCNCCNc1ccc(Cl)cc1[N+](=O)[O-].Cl,-20.3%
16,Cc1sc2ncnc(N3CCN(C(=O)c4ccco4)CC3)c2c1C,-61.8%
17,CCN1C(=O)S/C(=C/c2ccc(Oc3ccc([N+](=O)[O-])cn3)c(OC)c2)C1=O,9.24%
18,Cc1ccccc1CN1CCN(Cc2cc3ccccc3o2)CC1CCO (centres unmarked),-6.94%
19,O=C(COCC(=O)N/N=C/c1ccccc1F)N/N=C/c1ccccc1F,-54.8%
20,Nc1c(C(=O)c2ccc(Cl)cc2)sc2c1c(=O)[nH]c(=O)n2-c1ccccc1,-24.2%
21,O=C(NC(=S)Nc1ccc(S(=O)(=O)N2CCCC2)cc1)C1CC1,-29.8%
22,O=C(CCN1CCOCC1)N1CCc2c([nH]c3ccccc23)C1c1cccc(Cl)c1 (centres unmarked),-70.5%
23,COc1ccc(-c2csc(NC(C)c3nc4cc(C(=O)NCCCO)ccc4n3Cc3ccc(C)cc3)n2)cc1 (centres unmarked),9.34%
